Shown are actives, neighbours in structure and some others; about 5.2% of the full set was active somewhere.
Tau fibril ThT – blocks human tau fibril formation measured by thioflavin T; AID 1460; recombinant tau K18 P301L, heparin-induced fibrillization, ThT fluorescence; 270,000 compounds, 2.1% hits; Potency, µM (highest dose often 57.4 µM), without a hit: at the highest dose activity, negative = inhibition, usual class: inhibitors; also: potency is read from the fitted curve at half-maximal effect; nearly all actives have a fitted effect of over 55% in size
Target sequence (P10636 561-689 P618L limits assumed): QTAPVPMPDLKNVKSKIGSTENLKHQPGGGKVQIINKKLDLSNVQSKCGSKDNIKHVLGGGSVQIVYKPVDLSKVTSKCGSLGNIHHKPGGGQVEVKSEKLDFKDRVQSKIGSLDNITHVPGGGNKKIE
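ThT emission at 510 nm, taken 1 hr after adding 30 uM dye, quantifies aggregates formed when 20 uM heparin acts on human tau K18 P301L for 6 hr at 37 C.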
Tau fibril FP – inhibitors of human tau fibril formation; P10636; 280,000 compounds, 0.39% hits; Potency, µM (highest dose often 57.7 µM), for the others: top-dose activity, negative = inhibition, hits mostly inhibitors; K18 P301L tau heparin fibrillization, Alexa594 FP, 6 h; AID 1468; also: potency is read from the fitted curve at half-maximal effect; nearly all actives have a fitted effect of over 55% in size
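Heparin (20 uM) drove fibril formation of recombinant tau K18 P301L, 15 uM unlabeled with 0.24 uM Alexa 594 label, for 6 hr at 37 C in 100 mM sodium acetate pH 7. Fluorescence polarization (555/632 nm) read 1 hr after 30 uM ThT.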
FBPA coupling cs – coupling enzyme interference in Giardia aldolase counter-screen; coupling enzyme system counterscreen, AmpLite Red fluorescence; AID 2472; activity change, negative = inhibition, % at 58.2 µM, hits read low; 290,000 compounds, 0.67% hits; in the data active = activity change below about -30%
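Fluorescence at 525 nm excitation and 598 nm emission measured inhibition of the coupled detection system without aldolase. Compounds (at 57.5 uM final) were preincubated 10 min at room temperature with coupling enzyme reagent before a 20 min substrate/AmpLite Red step.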
Sfp PPTase inh – inhibitors of Bacillus subtilis Sfp phosphopantetheinyl transferase. Q9F4F7. Biochemical Sfp PPTase activity, qHTS. Potency, µM, inactives show largest response in the series, negative = inhibition, usual class: inhibitors. 310,000 compounds, 3.5% hits. AID 1490;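 also: the enzyme is Sfp with the accession as filed and its product quenches rhodamine fluorescence; potency is read from the fitted curve at half-maximal effect; 0% = enzyme reaction without inhibitor and -100% = no enzyme wells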
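Compounds were incubated with enzyme (final 15 nM) for 15 min at room temperature before substrate addition started the reaction. Fluorescence at 525 nm excitation, 598 nm emission was recorded immediately and after 30 minutes.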
Tau fluor cs – counter-screen for tau fibril formation inhibitors | tau K18 P301L (four-repeat tau fragment) Alexa594 fluorescence, heparin fibrillization | Potency, µM (top dose mostly 57.7 µM), without a hit: top-dose activity change, negative = decrease | 280,000 compounds, 0.93% hits | AID 1463; also: potency is read from the fitted curve at half-maximal effect; nearly all actives have a fitted effect of over 55% in size
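Human K18 P301L tau (15 uM unlabeled plus 0.24 uM Alexa 594-labeled, final) in 100 mM sodium acetate pH 7 was mixed with compound and 20 uM heparin and incubated 6 hr at 37 C.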
An asterisk follows results filed as active; ? = inconclusive; . = no result shown; ! = not confirmed by another sample; [ ] = remark or other dose. Unless noted, calls follow the shape of the dose curve; as a rule, active = well fitted curve in the direction sought with a large enough effect; inconclusive = small, poorly fitted or top-dose-only effect, or another doubt; inactive = no such curve, though single readings can be large; an effect the other way counts as inactive or inconclusive. Unless noted, % is scaled to controls: 0 for no effect and ±100 for the full control effect.

SMILES	Tau fibril ThT	Tau fibril FP	FBPA coupling cs	Sfp PPTase inh	Tau fluor cs
Cc1ccc(Nc2nc(-c3ccc(O)c(O)c3)cs2)nc1	10µM*	14%	-11	35µM*	14µM*[quencher]
COc1ccc(Nc2ncnc3sc(-c4ccccc4)cc23)cc1OC	?	?	3	13%	14µM*[quencher]
O=C(Nc1ccc(Cl)cc1)c1cc2c(cc1O)[nH]c1ccccc12	?	-1%	2	-7%	4µM*[quencher]
CN1CCN(S(=O)(=O)c2ccc(NC(=S)NC(=O)c3ccc(Cl)cc3)cc2)CC1	-16%	-2%	-5	22µM*	-25%
Cc1cccc(C(C)C)c1NC(=O)Cn1c(=O)oc2cc(S(=O)(=O)N3CCCC3)ccc21	-3%	-9%	.	.	-17%
Cc1nnc(Sc2cc(NCCCO)c([N+](=O)[O-])c3nonc23)s1	6.3µM*	-14%	-36*	3.2µM*	?
O=S(=O)(/N=C(/Nc1ccccc1F)c1ccccc1)c1ccccc1	4%	3%	3	13%	-1%
COc1ccc(CNc2ccnc(-c3ccccc3CN(C)C)n2)c(OC)c1	.	.	2	-2%	.
CC(C)NC[C@@H](O)COc1ccc(COCCOC(C)C)cc1	2%	2%	-1	21%	-2%
Cc1nc2sc(C(c3ccco3)N3CCN(C(c4ccccc4)c4ccccc4)CC3)c(O)n2n1 (stereo not drawn)	10%	-2%	-4	7.9µM*	6%
CCCc1cc(-c2[nH]ncc2-c2ccc(C(=O)OCC)o2)c(O)cc1O	-14%	?	-1	12%	14µM*[quencher]
O=C(Nc1cccc(F)c1)C1CCN(c2nc3ccccc3[nH]2)CC1	-15%	3%	.	.	-16%
CCSc1ncc(/C=N/Nc2ccccc2)n1C	4.5µM*	?	-1	-1%	?
COc1cc2c(cc1NC(=O)Nc1cccc(C)c1)oc1ccccc12	?	-1%	0	4%	7.9µM*[quencher]
O=C(Oc1csc(=S)n1C(=O)c1ccccc1)c1ccccc1	11µM*	-16%	0	40µM*	-25%
Cc1nn2c(=S)[nH]nc2[nH]c1=O	-12%	-8%	-11	13µM*	-8%
CCOC(=O)c1ccc(NC(=S)NCCc2ccc(F)cc2)cc1	6%	28µM*	-1	11%	?
COC1CCCN(Cc2nc(Cc3ccccc3F)no2)C1 (stereo not drawn)	2%	-3%	1	26%	1%
CC(C)CCOP(=O)(c1ccc(N(C)C)cc1)C(O)c1ccccn1 (stereo not drawn)	-5%	1%	-1	-2%	5%
Cc1ccc(/C=C/C(=O)Nc2ccncc2)o1	?	-8%	1	-77%	4%
O=C1CC(Nc2ccc(N3CCOCC3)cc2)C(=O)N1c1cccc(C(F)(F)F)c1 (stereo not drawn)	16µM*	0%	-36*	?	-26%
CCO/C=C1/C(=O)N(Cc2ccccc2)C(=O)c2ccccc21	-11%	-5%	-44*	31%	-5%
O=C(/C=C/c1cccnc1)c1ccccc1O	-15%	5%	1	45µM*	3%
O=C(Nc1nc2ccccc2c(=O)s1)c1ccc(F)cc1Cl	.	.	-4	-13%	.
Cc1ccc(-n2c(=O)c3oc4ccccc4c3n(CC(=O)Nc3ccc(F)c(Cl)c3)c2=O)cc1C	1%	?	.	.	-13%
CCOC(=O)CSC1=C(C#N)C(=O)NC(c2ccc(OC)c(OC)c2)S1 (stereo not drawn)	?	-12%	1	40µM*	-7%
CCCCC1=CC2=C(c3ccco3)C(=O)C(C)(OC(=O)c3ccc(OC)cc3)C(=O)C2=CN1CC1CC1 (stereo not drawn)	16µM*!	4%[11.6 µM]	-2	17%	?
CCOC(=O)C1CCCCN1Cc1ccc(F)c(Br)c1 (stereo not drawn)	-5%	4%	1	63µM*	-12%
O=C1COc2ccc(C(=O)NC3CC3)cc2N1	-5%	3%	2	18%	-7%
CCOc1ccc(S(=O)(=O)Nc2ncn[nH]2)cc1	.	.	1	17%	.
